Data from PMC5540273 (PLoS ONE, 2017).
Like-named read-outs stand apart in the source and are kept apart here.

Tests used:
[1] = system: AAK1; conditions: n = 1
[2] = system: ABL1-nonphosphorylated; conditions: concentration: 1 μM, replicates: in singlicate; n = 1
[3] = system: ABL1-phosphorylated; conditions: concentration: 1 μM, replicates: in singlicate; n = 1
[4] = system: ABL2; conditions: concentration: 1 μM, replicates: in singlicate; n = 1
[5] = system: ACVR1B; conditions: concentration: 1 μM, replicates: in singlicate; n = 1
[6] = system: ACVR1; conditions: concentration: 1 μM, replicates: in singlicate; n = 1
[7] = system: ACVR2A; conditions: concentration: 1 μM, replicates: in singlicate; n = 1
[8] = system: ACVR2B; conditions: concentration: 1 μM, replicates: in singlicate; n = 1
[9] = system: ACVRL1; conditions: concentration: 1 μM, replicates: in singlicate; n = 1
[10] = system: T1, ADCK3; conditions: concentration: 1 μM, replicates: in singlicate; n = 1
T1 construct: gene CABC1

[11] = concentration: 1 μM, replicates: in singlicate
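Note: KINOMEscan kinase panel screen.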

SMILES | %Inh [1, 11] [%] | %Inh [2] [%] | %Inh [3] [%] | %Inh [4] [%] | %Inh [5] [%] | %Inh [6] [%] | %Inh [7] [%] | %Inh [8] [%] | %Inh [9] [%] | %Inh [10] [%] | %Inh ([1]; 1 µM) [%]
Cc1ccc(Nc2ccnc(Nc3ccc(C)c(F)c3)n2)cc1O.Cl [GW582868] | 0 | 3 | 47 | 70 | 0 | 88 | 53 | 92.9 | 62 | 14 | 
O=C(O)C(F)(F)F.O=c1[nH]ccc2nc(N[C@@H]3CCNC3)nc(Nc3ccc4c(c3)S(=O)(=O)CC4)c12 [GSK2181306] | 87 | 53 | 66 | 26 | 0 | 15 | 0 | 3 | 0 | 14 | 
Fc1cc(Cl)ccc1Nc1ccnc2cc(-c3ccc(CN4CCSCC4)o3)ccc12 [GW560106] | 4 | 95.9 | 98.7 | 89 | 21 | 84 | 14 | 91 | 49 | 3 | 
COc1cccc(C2=C(Nc3cccc(O)c3)C(=O)NC2=O)c1 [SB-390771] | 38 | 0 | 4 | 10 | 0 | 18 | 0 | 6 | 0 | 5 | 
CCNC(=O)/C=C/c1n[nH]c2cc(Sc3ccccc3C(=O)NC)ccc12 | 29 | 98.5 | 89 | 24 | 24 | 12 | 20 | 15 | 0 | 4 | 
CCOc1nccc(-c2c(-c3ccc(F)cc3)ncn2C2CCNCC2)n1 [SB-249175] | 11 | 35 | 2 | 0 | 100 | 11 | 9 | 0 | 1 | 13 | 
CS(=O)(=O)c1cccc(CNc2nc(Nc3ccc4c(c3)CCC(=O)N4)ncc2C(F)(F)F)c1 | 21 | 54 | 16 | 0 | 0 | 0 | 0 | 0 | 0 | 0 | 
COC(=O)Nc1nc2ccc(Oc3ccc(CC(=O)Nc4cc(C(F)(F)F)ccc4F)cc3)cc2[nH]1 [GW680903] | 4 | 35 | 0 | 34 | 0 | 9 | 0 | 0 | 0 | 19 | 
Cc1ccc(-c2ccc3occ(-c4ccc(S(C)=O)cc4)c3c2)nn1 (centres unmarked) | 15 | 35 | 29 | 0 | 7 | 0 | 0 | 0 | 20 | 0 | 
CC(C)c1nc(-c2ccc(F)c(NS(=O)(=O)c3c(F)cccc3F)c2)c(-c2ccnc(Nc3ccc(N4CCOCC4)nc3)n2)s1 [GSK1804250] | 7 | 99.8 | 98.8 | 99.3 | 91.9 | 87 | 0 | 75 | 52 | 99.4 | 
COc1cccc(CC(=O)N2CCc3cc(-c4cn(C)c5ncnc(N)c45)ccc32)c1 [GSK2608899] | 18 | 57 | 4 | 30 | 14 | 0 | 0 | 61 | 19 | 2 | 
CN(C)CCNS(=O)(=O)c1ccc(-c2ccnc3[nH]ccc23)cc1 [GSK977620] | 21 | 0 | 0 | 8 | 6 | 0 | 0 | 0 | 0 | 10 | 
Nc1cccc(-c2ccc3c(N)n[nH]c3c2)c1 [GSK2193613] | 55 | 34 | 37 | 21 | 0 | 11 | 0 | 19 | 0 | 3 | 
CCn1c(-c2nonc2N)nc2c(-c3ccccc3)ncc(OCCCN)c21.O=C(O)C(F)(F)F.O=C(O)C(F)(F)F [GSK260205] | 14 | 0 | 9 | 16 | 61 | 38 | 0 | 0 | 0 | 46 | 
COc1ccc(C)c(Nc2ccnc(Nc3ccc(-c4cnc[nH]4)cc3)n2)c1.Cl [GW784041] | 29 | 95.4 | 97.1 | 92.8 | 74 | 99 | 93.5 | 93.3 | 91.7 | 40 | 
CSc1ccc(NC2=C(c3ccc(Cl)cc3)C(=O)NC2=O)cc1 [SB-317658] | 0 | 0 | 0 | 0 | 13 | 0 | 15 | 0 | 23 | 1 | 

SMILES | %Inh [1, 11] [%] | %Inh [2] [%] | %Inh [3] [%] | %Inh [4] [%] | %Inh [5] [%] | %Inh [6] [%] | %Inh [7] [%] | %Inh [8] [%] | %Inh [9] [%] | %Inh [10] [%] | %Inh ([1]; 1 µM) [%]
COC(=O)Nc1nc2ccc(Oc3ccc(NC(=O)Nc4cc(C(F)(F)F)ccc4F)cc3)cc2[nH]1.Cl [GW654607] | 17 | 99.4 | 57 | 94 | 0 | 0 | 0 | 0 | 0 | 1 | 
O=C(Nc1n[nH]c2nc(-c3ccccc3)ccc12)C1CC1 [SB-708999] | 100 | 62 | 41 | 16 | 22 | 6 | 9 | 37 | 0 | 2 | 
Fc1cc(Cl)ccc1Nc1ccnc2cc(-c3ccc(CN4CCOCC4)o3)ccc12 [GW560109] | 0 | 99.5 | 99.8 | 96.4 | 0 | 86 | 22 | 88 | 65 | 0 | 
c1ccc(Oc2ccc(Nc3ccnc4cc(-c5ccc(CN6CCCCC6)o5)ccc34)cc2)nc1 [GW567143] | 0 | 85 | 24 | 24 | 0 | 0 | 32 | 0 | 0 | 0 | 
Cl.O=C(Nc1ccc(Oc2ccc3[nH]c(NC(=O)c4ccco4)nc3c2)cc1)Nc1cc(C(F)(F)F)ccc1F [GW683134] | 5 | 96.1 | 76 | 97.9 | 0 | 0 | 4 | 0 | 0 | 0 | 
Cc1ccc(NC(=O)c2ccc(Cl)c(Cl)c2)cc1-c1ccc(C(=O)Nc2ccncc2)cc1 [GSK1398460] | 8 | 26 | 4 | 41 | 0 | 6 | 0 | 2 | 0 | 9 | 
Cn1cc(-c2ccc3c(c2)CCN3C(=O)Cc2cc(F)cc(C(F)(F)F)c2)c2c(N)ncnc21 [GSK2635225] | 10 | 78 | 15 | 40 | 0 | 0 | 0 | 12 | 0 | 17 | 
CC(C)(C)c1ccc(C(=O)Nc2cn3cc(-n4ccnc4)ccc3n2)cc1 | 12 | 44 | 21 | 22 | 7 | 0 | 10 | 8 | 0 | 2 | 
NCCC(NC(=O)c1cc(Br)c(-c2ccnc3[nH]ccc23)s1)c1ccccc1.O=C(O)C(F)(F)F.O=C(O)C(F)(F)F (centres unmarked) [GSK1307810] | 66 | 0 | 0 | 8 | 43 | 15 | 0 | 0 | 0 | 52 | 
Cl.Cl.NCC(NC(=O)c1cc(-c2cccnc2)c(-c2ccnc3[nH]ccc23)s1)c1ccccc1 (centres unmarked) [GSK1323434] | 59 | 54 | 37 | 30 | 0 | 19 | 0 | 0 | 0 | 97.5 | 
Nc1ncc(-c2ccc3nccc(-c4ccncc4)c3c2)cc1S(=O)(=O)N1CCCCC1 [GSK1693850] | 0 | 0 | 0 | 9 | 0 | 53 | 2 | 9 | 37 | 65 | 
Cc1ccc(NC(=O)c2cccc(N3CCCCC3)c2)cc1-c1ccc(C(=O)NCC2CC2)cc1 [GSK1917008] | 0 | 0 | 0 | 25 | 0 | 14 | 6 | 10 | 2 | 27 | 
O=C(Nc1n[nH]c2nc(-c3cccc(O)c3)ccc12)C1CC1 [SB-711805] | 33 | 94.2 | 88 | 27 | 13 | 32 | 43 | 74 | 0 | 0 | 
Cc1ccc(C)c(NC(=O)Nc2ccc(C)c(-c3ccc(C(=O)Nc4ccncc4)cc3)c2)c1 [GSK1398473] | 11 | 0 | 0 | 14 | 0 | 18 | 0 | 3 | 0 | 14 | 
O=C1NC(=O)C(c2ccccc2Cl)=C1Nc1cccc(Cl)c1 [SB-342409] | 7 | 0 | 9 | 16 | 0 | 12 | 0 | 0 | 70 | 20 | 
O=C(O)C(F)(F)F.O=c1[nH]ccc2nc(N[C@@H]3CCNC3)nc(Nc3cc(Cl)cc(Cl)c3)c12 [GSK2188764] |  | 9 | 11 | 0 | 0 | 0 | 0 | 0 | 0 | 25 | 89
